Columns and labels:
Test in all cases: PBM binding z-score (relative to random genomic background probes); higher = stronger binding; sequences stand for … in GC…GCGATTGACAGCGTAGAATGAAGG
[1] = test system: RARb homodimer (NR concentration 270 nM)
Outline: (§1)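 Ligand-free nuclear receptor dimers were bound for 1 h to custom Agilent 4×180K protein-binding microarrays. Detection used antibodies against each partner (one per run). Binding z-scores rest on regression-normalized fluorescence, with random background probes as the reference.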

[2] = test system: RARg:RXRa (NR concentration 270 nM, RXRa partner concentration 90 nM)
Outline: as §1

[3] = test system: RARg homodimer (NR concentration 270 nM)
Outline: as §1

[4] = test system: RXRa DBDmut IVT, anti-RXR (DBD mutation: RXRa K156A/R161A, NR concentration 90 nM)
Outline: as §1

[5] = test system: RXRa homodimer (NR concentration 180 nM)
Outline: as §1

[6] = test system: THRa:RXRa (NR concentration 90 nM, RXRa partner concentration 90 nM)
Outline: as §1

[7] = test system: THRa homodimer (NR concentration 90 nM)
Outline: as §1

[8] = test system: VDR:RXRa (NR concentration 270 nM, RXRa partner concentration 90 nM)
Outline: as §1

[9] = test system: VDR homodimer (NR concentration 270 nM)
Outline: as §1

| Sequence | PBM binding z-score [1] | PBM binding z-score [2] | PBM binding z-score [3] | PBM binding z-score [4] | PBM binding z-score [5] | PBM binding z-score [6] | PBM binding z-score [7] | PBM binding z-score [8] | PBM binding z-score [9] |
| --- | --- | --- | --- | --- | --- | --- | --- | --- | --- |
| AATACAGGCTCACTAGGCCAGAGTAGGTACGAAT | -0.345 | -0.402 | -0.0557 | -0.214 | -0.169 | -0.688 | -0.397 | -0.46 | -0.126 |
| GCTAGCCGGCCATTTGGGTCACTCAATGACGGGC | 1.75 | 0.912 | 1.1 | -0.739 | 0.725 | 1.62 | 0.719 | 0.203 | 0.157 |
| TCATATAGGTAAACAGGTGAAAGTGCGTAAGTTA | 1.09 | 0.642 | 0.552 | 1.66 | 1.17 | 0.829 | 0.583 | 1.29 | 0.623 |
| AGAACGAGGGCACTCTGAGTTGATAGCAGAGTAG | 0.374 | 1.4 | 1.55 | 2.21 | 0.823 | 1.29 | -0.153 | 1.88 | 1.73 |
| CGAACGAGGACATGAGTTGATAGCAAATGCCGAT | 0.159 | 0.527 | 1.16 | 1.52 | 0.107 | 2.23 | 1.28 | 0.112 | 0.998 |
| CAAACTAGGTCAAAGATCAAAGTCGAGCCAACCA | 2.5 | 4.93 | 4.62 | 1.97 | 5.28 | 2.9 | 0.494 | 2.52 | 0.479 |
| ATATGTAGGTTATCGGGTCATTCCGTTTGCGCAT | 3.06 | 3.32 | 2.35 | 1.67 | 3.38 | 3.36 | 2.82 | 3.86 | 3.21 |
| ATCACTAGGTAACCAAGTTCAGTGAATGCCGAAC | 1.26 | 0.732 | 0.632 | 0.466 | 0.53 | 1.32 | 0.313 | 3.92 | 2.41 |
| CGTCCAAGGTCAATGTCAGTGAAAGAGACTCGAA | 3.64 | 5.4 | 5.96 | 3.62 | 4.79 | 3.57 | 1.84 | 3.45 | 2.02 |
| AGAATGAGGTTATACGTAGTTCAGGGAAGAAAGT | 1.63 | 3.82 | 1.45 | 1.54 | 2.57 | 2.55 | 0.588 | 3.09 | 1.61 |
| CCGAGTTGGTCAGGAGGTCACACACCGGATATGA | 4.31 | 5.33 | 4.41 | 1.8 | 4.96 | 3.47 | 2.02 | 4.19 | 3.09 |
| CATACAGGGTCAGTTAGGCCAGAGTAGGGACGGC | 2.87 | 3.61 | 3.84 | 1.68 | 2.94 | 2.77 | 1.04 | 3.05 | 1.69 |
| GCGACTGGGGTAAAGCAGGTTACCATAAGGTTGG | 0.792 | 0.464 | 0.108 | -0.286 | 1.03 | 2.59 | 0.334 | 1.15 | -0.11 |
| CCAAACAGGTGAAAGGTAACTCAGTCTGGTACGC | 0.802 | 1.11 | 0.696 | 0.223 | 1.99 | 0.954 | 0.0389 | 0.991 | 0.206 |
| GCTCGGCGGACAAGGTCAGAGCTTTGTCCGTAGA | 2.47 | 2.59 | 2.54 | -0.314 | 2.11 | 2.25 | 0.553 | 0.376 | 0.0541 |
| CAAACTAGGTCAAGGTCACAGTCGGTTTGTGCCA | 5.15 | 6.22 | 6.99 | 2.66 | 5.94 | 4.67 | 4.75 | 5.06 | 4.27 |
| ACTATTAGTTGACTTAGGGCAACCCATACGACGC | 1.13 | 0.747 | 1.04 | 0.729 | 0.631 | 1.55 | 0.725 | 0.512 | 0.642 |
| TCATATAGGTAATACAGGTGTAAGTCGGCATCTA | -0.213 | 0.547 | 0.355 | 1.67 | 1.03 | 0.384 | 0.316 | 1.17 | 0.283 |
| ACTATTAGTTGTGACGAGGGCAACCGATAGGTTG | 1.21 | 0.579 | 0.719 | 0.601 | 0.491 | 1.32 | 0.209 | 0.506 | 0.862 |
| TCGAGCAGGCCAGAGGGTCACTCAAGAGGTACGG | 2.68 | 2.77 | 2.03 | -0.586 | 2.65 | 1.51 | -0.421 | 1.48 | 0.462 |
| ACTATTAGTTCAGACGAGGGCAACCGATAGGTTG | 2.05 | 1.74 | 1.88 | 2.26 | 0.943 | 4.09 | 0.384 | 2.84 | 2.44 |
| ACTATTAGTTGACTTAGCGCAACCGATACGACGC | -0.331 | 0.0723 | 0.494 | 0.553 | 0.244 | -0.258 | -0.16 | 0.0494 | 0.12 |
| CGAACTAGGTCATTGAAAGGACAGTGAATAGTAA | 3.34 | 6.37 | 4.98 | 2.17 | 2.84 | 3.16 | 0.878 | 2.36 | 0.863 |
| CGTCCAAGGTCAATGGTCAGTGAAGAGATGACGG | 4.04 | 5.46 | 6.07 | 3.36 | 4.67 | 3.6 | 2.11 | 3.55 | 2.25 |
| ATATGTAGGTTATCGGGTCATTCAATTTGCGCAT | 3.35 | 3.52 | 2.68 | 1.57 | 3.4 | 3.59 | 2.86 | 3.87 | 2.76 |
| ATCGAAAGGTCGTGAGGTGAGTCTACAGAAAGGC | 3.17 | 4.64 | 3.92 | 1.06 | 5.19 | 3.48 | 1.43 | 3.66 | 1.09 |

| Sequence | PBM binding z-score [1] | PBM binding z-score [2] | PBM binding z-score [3] | PBM binding z-score [4] | PBM binding z-score [5] | PBM binding z-score [6] | PBM binding z-score [7] | PBM binding z-score [8] | PBM binding z-score [9] |
| --- | --- | --- | --- | --- | --- | --- | --- | --- | --- |
| CCACGGAGGACAGAAGGTCAGAGCTGTCCGCTTT | 3.73 | 3.62 | 3.48 | 0.42 | 2.22 | 2.44 | 0.0793 | 0.979 | 0.236 |
| GCTACTAGGTCAGGTTGGTCAGCTAACGGGTACG | 2.98 | 2.63 | 3.84 | 0.551 | 1.24 | 1.85 | 1.16 | 0.914 | 0.983 |
| CCTGCTAGGTCAATGGTCAGCTGAAGCAGCTCGC | 3.18 | 3.7 | 4.37 | 1.85 | 2.2 | 2.36 | 0.335 | 0.785 | 0.0523 |
| TCTCGGAGGGCACGAAGGTCAGAGCTTTCCAGAG | 3.94 | 4.11 | 3.97 | 0.77 | 2.79 | 2.63 | -0.228 | 5.15 | 1.81 |
| CGAACTAGGTCATTGACAGGACAGTTAATAGTAA | 2.42 | 4.65 | 4.41 | 2.52 | 2.86 | 2.77 | 0.893 | 2.16 | 1.27 |
| TCATATAGGTAATACAGGGGAAAGTCGGCATCTA | 0.303 | 0.419 | 0.551 | 1.97 | 0.857 | 0.893 | 0.385 | 1.06 | -0.00129 |
| GCTCGGAGGACAATGTCAGAGCTTTGTCCGTAGA | 0.0448 | -0.133 | 0.0822 | 0.18 | -0.593 | 0.348 | -0.612 | -0.573 | -0.447 |
| CAAACTAGGTCAAGGTCAAGGTCGGTTTGTGCCA | 5.4 | 6.25 | 7.34 | 2.79 | 6.62 | 4.54 | 4.73 | 5.24 | 4.06 |
| CGAACTAGGTCATTGACAGGATAGTGAATAGTAA | 2.38 | 3.62 | 3.86 | 2.34 | 2.55 | 2.57 | 0.521 | 1.64 | 0.957 |
| AGAATGAGGTTATGAAGATCAGGGAATTGCGGTC | 1.07 | 1.45 | 1.06 | 1.05 | 2.45 | 2.35 | 0.96 | 1.44 | 0.716 |
| CCTAGCAAGCCAATCTGGGTCACTCAAGGCTTGA | 1.9 | 0.58 | 0.537 | -0.0119 | 0.781 | 2.99 | 0.441 | 0.396 | 0.0159 |
| GGAACGAGGGCAAAGTTGATAGCATCTGTCGACG | 1.33 | 2.18 | 1.82 | 2.76 | 2.22 | 1.25 | -0.111 | 1.23 | 1.21 |
| TATACAGGGTCAAACGCCAGAGTACGAATGTCGA | 3.44 | 5.93 | 5.27 | 3.62 | 6.88 | 3.56 | 0.861 | 5 | 4.28 |
| CCTACTGGGCCATCAGGTCATCGATATCAACGTT | 2.83 | 2.31 | 2.29 | 0.257 | 1.58 | 3.45 | 3.33 | 1.77 | 1.24 |
| AATAGTTGGTCAGCTGAGGTCACACACAATTCGG | 4.34 | 4.25 | 4.37 | 1.48 | 4.26 | 4.94 | 5.21 | 4.69 | 3.62 |
| CGAACTAGTTCAGAACAGGACAGTGAAGGATGAT | 0.329 | 0.335 | 0.706 | 1.18 | 0.233 | 1.8 | -0.53 | -0.0284 | 0.226 |
| TCATATAAGTAAAAGGTGAAAGTCGGTGTGGTAA | 1.85 | 1.3 | 0.831 | 1.85 | 2.11 | 1.46 | 0.55 | 1.24 | 0.109 |
| CCGACTGGGGCAGAAAGGTTACCATACCATCCGG | 1.96 | 1.73 | 1.25 | -0.648 | 1.61 | 0.85 | -0.396 | 0.836 | -0.314 |
| TCATATAGGTAAATGCTAGGTGAAAGTCCGATCT | 0.629 | 0.482 | 0.503 | 1.42 | 0.567 | 1.39 | 0.441 | 0.886 | 0.42 |
| ATCTCTAGGTAAAAAGTTCAGTGAAAGAGAGGAC | 2.67 | 2.69 | 2.46 | 0.695 | 1.04 | 1.22 | 0.595 | 1.39 | 1.56 |
| GCTTGTAGATCAAGGTTAATAAAGACTAAGCTAA | 0.0389 | 0.0476 | 0.168 | -0.167 | 0.452 | 1 | -0.489 | -0.00898 | -0.152 |
| CGAACTAGGTCATGGACAGTGAATCTCCGCACGC | 2.85 | 3.94 | 4.35 | 1.84 | 3.21 | 2.94 | 1.16 | 1.64 | 0.367 |
| GCAGACAGGTGAAACGCACGTAACTCAGGGTGGC | -0.115 | 0.327 | 0.0511 | -0.335 | 0.528 | -0.124 | -0.367 | -0.568 | -0.768 |
| TCATATAGGTAAATGCTAGGTGAAATTCCGATCT | 0.107 | 0.506 | 0.4 | 1.46 | 0.811 | 1.29 | 0.404 | 0.761 | -0.0885 |
| GCTTGTAGATAAAGGTTAAGAAAGACTAAGCTAA | 0.948 | 1.29 | 1 | -0.0132 | 1.86 | 1 | -0.76 | 0.626 | -0.0184 |
| CGTCCAAGGTCAAAGGTTAGTGAAGAGATGACGG | 4.34 | 7.04 | 6.48 | 3.99 | 8.4 | 4.33 | 2.53 | 5.39 | 3.02 |

Reference: the supplement of paper PMC6555819
